# From PMC4336329 (PLoS ONE, 2015)
# Screen size: about 310,000 compounds; about 2,200 (0.71%) showed an effect of 50% or more. The effect is printed as a negative number. The entries come from a sample that favours strong results as a whole.
# Target: human ether-à-go-go-related gene (hERG) potassium channel (human, UniProt Q12809)
# Assay: primary screen, population patch clamp on CHO cells stably expressing hERG; higher = less effect of the substance
# human ether-à-go-go-related gene (hERG) potassium channel, sequence (Q12809 whole entry, looked up): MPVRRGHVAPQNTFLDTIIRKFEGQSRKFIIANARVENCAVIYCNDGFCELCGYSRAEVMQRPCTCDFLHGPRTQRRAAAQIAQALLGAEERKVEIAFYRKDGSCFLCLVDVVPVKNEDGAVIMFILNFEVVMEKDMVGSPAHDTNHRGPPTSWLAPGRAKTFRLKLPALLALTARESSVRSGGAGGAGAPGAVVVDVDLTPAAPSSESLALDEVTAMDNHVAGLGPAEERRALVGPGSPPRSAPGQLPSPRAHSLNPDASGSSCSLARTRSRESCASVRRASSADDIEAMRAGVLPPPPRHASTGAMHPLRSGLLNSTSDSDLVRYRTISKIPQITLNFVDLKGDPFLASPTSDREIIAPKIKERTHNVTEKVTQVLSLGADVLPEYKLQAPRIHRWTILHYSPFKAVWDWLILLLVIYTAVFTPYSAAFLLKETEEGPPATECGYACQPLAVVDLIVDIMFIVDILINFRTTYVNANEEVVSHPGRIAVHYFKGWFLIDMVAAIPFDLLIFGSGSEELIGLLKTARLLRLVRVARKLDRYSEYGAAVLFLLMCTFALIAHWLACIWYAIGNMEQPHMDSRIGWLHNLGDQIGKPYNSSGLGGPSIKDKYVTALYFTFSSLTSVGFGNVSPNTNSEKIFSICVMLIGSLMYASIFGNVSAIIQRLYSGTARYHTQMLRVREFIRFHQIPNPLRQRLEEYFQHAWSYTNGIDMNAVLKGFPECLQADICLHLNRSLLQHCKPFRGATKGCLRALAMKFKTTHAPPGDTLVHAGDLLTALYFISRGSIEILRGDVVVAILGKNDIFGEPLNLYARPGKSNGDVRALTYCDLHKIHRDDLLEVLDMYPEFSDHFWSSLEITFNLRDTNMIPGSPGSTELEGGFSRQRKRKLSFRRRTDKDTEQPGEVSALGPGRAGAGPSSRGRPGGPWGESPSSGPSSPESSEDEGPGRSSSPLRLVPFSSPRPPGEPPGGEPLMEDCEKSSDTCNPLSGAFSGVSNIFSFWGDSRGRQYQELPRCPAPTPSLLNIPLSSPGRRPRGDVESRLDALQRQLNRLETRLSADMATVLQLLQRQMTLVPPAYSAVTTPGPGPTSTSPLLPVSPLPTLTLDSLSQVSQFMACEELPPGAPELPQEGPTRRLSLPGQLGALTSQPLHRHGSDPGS
row,Structure (SMILES),"hERG current change (%, negative = inhibition) at 1uM"
1,COc1ccc(N2CCN(CC(O)c3c[nH]c4ccc(OC)cc34)CC2C)cc1 (centres unmarked),-50.6%
2,Cc1cc(C(C)(C)C)ccc1OCCOCCN1CCCC1,-0.816%
3,COc1ccc(C(=O)NCC(=O)OCc2ccc(F)cc2Cl)cc1OC,11.2%
4,CC(C)Cc1cc(CN2CCC(CO)(Cc3cccc(C(F)(F)F)c3)CC2)[nH]n1,-66%
5,O=C(NC1CCCN(Cc2ccc(Cl)cc2)C1)c1c(F)ccc(F)c1F (centres unmarked),-55.4%
6,C/C(=N\OC(=O)c1ccc(Cl)cc1)c1nccs1,9.4%
7,COc1ccc(NC(=O)NC2CC3CCCC(C2)N3Cc2ccccc2)cc1 (centres unmarked),-17.4%
8,CC1CCN(CCCCOc2ccccc2-c2ccccc2)CC1.O=C(O)C(=O)O,-74.9%
9,COc1ccc(OCCCC(=O)Nc2nc(C)c(C(C)=O)s2)cc1,10.2%
10,CCC(CC)C(=O)Nc1ccc(C)c(O)c1,5.34%
11,Cc1ccc(OCCC(=O)OCC(=O)c2c(N)n(CC(C)C)c(=O)n(C)c2=O)cc1,-42.3%
12,COc1ccc(C(=O)C2CN(C)CC2c2ccc(Cl)cc2)cc1 (centres unmarked),-18.3%
13,CS(=O)(=O)N(Cc1ccco1)CC(O)Cn1c2ccccc2c2ccccc21 (centres unmarked),15%
14,O=[N+]([O-])c1ccc(C(O)CN2CCN(c3ccccc3)CC2)cc1 (centres unmarked),-2.31%
15,CC(C)C(NC(=S)NCc1ccccc1)C(=O)O (centres unmarked),12.7%
16,O=C(CN(C(=O)CNC(=O)c1cccs1)c1ccc2c(c1)OCCO2)NC1CCCC1,-3.99%
17,O=[N+]([O-])c1cccc2c(N3CCCC3)ccnc12,-84.4%
18,Cc1nnsc1C(=O)Nc1ccc(S(=O)(=O)N2CCCC(C)C2)cc1 (centres unmarked),15.2%
19,COc1cccc(-c2nc(CS(=O)(=O)CC(=O)NCCC(C)C)c(C)o2)c1,14.4%
20,CC1CCC(NC(=O)Cn2c3c(c(-c4ccccc4Cl)cc2=O)CCC3)CC1 (centres unmarked),9.99%
21,O=C(COc1ccc(-n2ccnc2)cc1)Nc1cccc(Cl)c1,-3.13%
22,O=C(Nc1ccc(OC(F)(F)F)cc1)C1CCCN(S(=O)(=O)c2cccnc2)C1 (centres unmarked),-4.09%
23,COCCNC(=O)c1cccc(OC2CCN(Cc3ccc(OC(F)F)cc3)CC2)c1,-75.4%
24,CC(C)c1ccc(N(CC(=O)N2CCN(Cc3ccccc3)CC2)S(C)(=O)=O)cc1,7.12%

row,Structure (SMILES),"hERG current change (%, negative = inhibition) at 1uM"
1,COc1ccc(C(=O)ON=C2CCN(c3ccc([N+](=O)[O-])cc3)CC2)cc1,-57.7%
2,Brc1ccc(OCCCCN2CCCCC2)cc1,-11.6%
3,COc1ccc(OCC(=O)N2CCN(C(=O)COc3ccccc3)CC2)cc1,-24.7%
4,CCN(CC)CCn1c(=N)n(CC(O)COc2cccc(C)c2)c2ccccc21.Cl (centres unmarked),-22.1%
5,O=S(=O)(c1ccc(Cl)cc1)N1CCN(C2CCN(Cc3ccccc3)CC2)CC1,-59%
6,Cc1cccc(CCNCc2cc3ccc(C)cc3[nH]c2=O)c1,-54.6%
7,COc1ccc(-n2cc(-c3ccc(OC(F)F)cc3)[n+]3c2CCCCC3)cc1.[Br-],-52.9%
8,CCOC(=O)C1CCCCN1Cc1cc(Cl)ccc1O (centres unmarked),4.99%
9,COc1ccc(NC(=S)N2CCN(C(=O)c3ccco3)CC2)c(OC)c1,8.24%
10,O=C(CN1CCN(S(=O)(=O)c2ccc(Br)cc2)CC1)N/N=C/c1cccnc1,-1.72%
11,CCCCNC(=O)C1CCCN(S(=O)(=O)c2ccc(S(=O)(=O)NCC(C)C)cc2)C1 (centres unmarked),-3.36%
12,COc1cc(C(=S)N2CCOCC2)ccc1OC(=O)c1ccc([N+](=O)[O-])cc1[N+](=O)[O-],15.5%
13,O=C1c2ccccc2C(=O)N1Cc1cccnc1,15.6%
14,O=C(Nc1ccc(F)cc1)C(c1ccccc1)N1CCN(CC(=O)N2CCOCC2)CC1 (centres unmarked),-14.5%
15,COc1ccc(OC)c(/C=N/N(C)c2ccccc2)c1,12.4%
16,CCOC(=O)N1CCC(N2CCCC(C(=O)c3ccccc3OC)C2)CC1 (centres unmarked),-59.3%
17,C=CCNC(=O)c1c(Cl)cccc1Cl,6.34%
18,CC(=O)c1ccc(-c2ccc(C(=O)NC3CCCCCC3)o2)cc1,29.5%
19,Cc1nonc1CC(=O)N1CCCC(C(=O)c2cccc(C(F)(F)F)c2)C1 (centres unmarked),-20.6%
20,O=[N+]([O-])c1ccc2oc(C3CCCCC3)nc2c1,14.4%
21,COc1ccc(OC)c(CN2CCN(C(=O)Cc3ccccc3)CC2)c1.O=C(O)C(=O)O,17.6%
22,CCCCOc1ccc(C(=O)NCC(=O)N2CC=C(c3ccccc3)CC2)cc1,10.7%
23,CN(C(=O)COC(=O)/C=C/c1ccc2ccccc2n1)C1CCS(=O)(=O)C1 (centres unmarked),12.9%
24,O=C(Nc1ccnn1C1CCN(Cc2cccc(F)c2F)CC1)C1CCCC1,8%

row,Structure (SMILES),"hERG current change (%, negative = inhibition) at 1uM"
1,O=c1c(C=NCCN2CCNCC2)c(-c2ccccc2)[nH]n1-c1ccc([N+](=O)[O-])cc1,-31%
2,O=C(COc1ccc(-n2ccnc2)cc1)Nc1cccc(F)c1,-13%
3,COc1ccccc1-c1nc2n(n1)C(c1cccs1)C(C(=O)Nc1cccnc1)=C(C)N2 (centres unmarked),0.0177%
4,CCOC(=O)C1(CCc2ccccc2)CCN(Cc2cnc(N(C)C)s2)CC1,-86.4%
5,CC1CCCC(N2CCN(C(=O)c3cccc(F)c3)CC2)C1.O=C(O)C(=O)O (centres unmarked),8.59%
6,COc1ccccc1CN1CCCC(C(=O)c2ccccc2SC)C1 (centres unmarked),-27.3%
7,O=C(CSc1nnc(-c2cccnc2)n1-c1ccccc1)Nc1ccccc1,-44.9%
8,CCCOc1ccc(NC(=O)CC2C(=O)N(c3ccc(OCC)cc3)C(=S)N2C2CC2)cc1 (centres unmarked),-3.7%
9,CSCC(C)N1CCC(CO)(CCc2ccccc2)CC1 (centres unmarked),13.9%
10,COC(=O)c1nc[nH]c1C(=O)OC,18.4%
11,CCCOc1ccc(N2CC(C(=O)Nc3ccccc3C(=O)NC)CC2=O)cc1 (centres unmarked),-56.5%
12,Cc1ccccc1OCC(O)CN1CCN(CC(O)COc2ccccc2C)CC1 (centres unmarked),-50.4%
13,CC(C(=O)N1CCc2ccccc21)N1CCN(Cc2ccc(Cl)cc2)CC1 (centres unmarked),-30.9%
14,Cc1ccc(NC(=O)c2ccc3ccccc3n2)cc1S(=O)(=O)N1CCOCC1,14%
15,COc1ccc(OCc2nnc(SCc3ccc(C(=O)O)cc3)o2)cc1,16.6%
16,Cc1cc2c(cc1S(=O)(=O)NC1CCCCC1C)OCC(=O)N2 (centres unmarked),5.01%
17,N=c1n(CCOc2ccccc2)c2ccccc2n1CCN1CCOCC1,-10%
18,CC(OC(=O)c1ccc2ncsc2c1)C(=O)Nc1ncc(Cl)cc1Cl (centres unmarked),8.58%
19,COc1ccc(S(=O)(=O)NCC2CCCN(Cc3ccc(O)cc3)C2)cc1 (centres unmarked),-12.2%
20,COc1ccc(/C=N/NC(=O)c2cc(OC)c(OC)c(OC)c2)cc1CN1CCc2cc(OC)c(OC)cc2C1C (centres unmarked),-21.9%
21,CSC1=NP(=S)(SC)N2CCCC2=C1C#N (centres unmarked),6.13%
22,Cc1cccn2c(=O)c(C=Nc3ccccc3)c(NCCO)nc12,6%
23,CCN(CC)CC(=O)c1c[nH]c2ccc(OC)cc12,3.98%
24,COC(=O)c1ccccc1NC(=O)CN1CCOCC1,5.34%

row,Structure (SMILES),"hERG current change (%, negative = inhibition) at 1uM"
1,Cc1ccc(C)c(NC(=O)COC(=O)CNC(=O)c2ccccc2Cl)c1,9.98%
2,CCCCC(=O)Nc1cc(N(C)C)nc2ccccc12,-30.7%
3,Cc1ccc(N2CC(C(=O)N3CCc4ccccc4C3)CC2=O)cc1 (centres unmarked),-17.7%
4,COc1ccc(C(CCN)c2ccc3c(c2)OCO3)cc1 (centres unmarked),13.6%
5,CCCS(=O)(=O)N1CCN(C(=O)COc2ccc(OC)cc2)CC1.O=C(O)C(=O)O,11.7%
6,CC(C)CN(C(=O)COC(=O)C12CC3CC(CC(O)(C3)C1)C2)C1CCS(=O)(=O)C1 (centres unmarked),18.7%
7,Cc1ccc(Cl)cc1NC(=O)c1ccc(CSc2nnnn2C)cc1,9.74%
8,C=CCn1c(O)c(C(CC)=NCc2ccco2)c(=O)[nH]c1=O,2.16%
9,COc1ccc(NC(=O)NCCCN2CCN(c3ccccc3F)CC2)cc1,-5%
10,O=C(c1cccc(N2C(=O)C3CC=CCC3C2=O)c1)N1CCCc2ccccc21 (centres unmarked),-16.3%
11,Cc1cc(C(=O)N2CCN(c3ccc([N+](=O)[O-])cc3)CC2)c(C)o1,-35.1%
12,CN1CCN(S(=O)(=O)c2ccc(N3CCN(C(c4ccccc4)c4ccccc4)CC3)nc2)CC1,18.9%
13,CCc1ccccc1NC(=O)CN1CCN(C(=O)C2CCN(C(=O)/C=C/c3ccccc3)CC2)CC1,-74.5%
14,COc1cccc(-c2c(-c3cc(OC)cc(OC)c3)n(C)c3ccc(-c4ccc5[nH]ccc5c4)cc23)c1,11.8%
15,CC[C@@H]1CN(C)[C@H]2Cc3c([nH]c4ccccc34)C(=O)C[C@@H]1[C@@H]2C(=O)OC,11.8%
16,COc1ccccc1C(=O)Nc1ccnn1C1CCN(C/C=C/c2ccc(F)cc2)CC1,-86.9%
17,COc1cc2c(cc1OC)CN(CC(=O)Nc1ccccc1C(=O)NC1CC1)CC2,-6.04%
18,Cc1ccc(C(=O)ON=C2CCN(c3ccc([N+](=O)[O-])cc3)CC2)cc1,-21.2%
19,c1ccc(Cn2ncc3ccccc32)cc1,10.6%
20,CCCCn1c(=N)n(CC(O)COc2cccc(C)c2)c2ccccc21.Cl (centres unmarked),-59.8%
21,CN(C)CCCNC(=O)c1ccc(Cl)c(S(=O)(=O)N2CCCCCC2)c1.Cl,-70%
22,COc1cc(Cl)c(CN2CCC(CO)(CCOc3ccccc3)CC2)cc1OC,-85.1%
23,CCOC(=O)N1CCN(C(=O)/C(=C/c2ccc(OC)cc2)NC(=O)c2ccccc2)CC1,-27.1%
